Results on 33 molecules are retold here after PubChem BioAssay AID493200 (National Center for Advancing Translational Sciences (NCATS), 2011).

Inconclusive results are not listed. A number with no mark means an inactive call. Activity calls are given as the source filed them. Calls follow the shape of the dose curve; as a rule, active = well fitted activation curve with a large enough effect; inconclusive = small, poorly fitted or top-dose-only effect; inactive = no such curve, though single readings can be large or run the other way.
Potency is read from the fitted curve at half-maximal effect.

A short description of the assay: qHTS Assay for Rab9 Promoter Activators: Initial hit validation from the primary screen. As to activation: % of control where 0% means no effect. To be noted: Huh7 Rab9 promoter luciferase reporter, 24 h; series mostly up to 46.1 µM; activation: at the top concentration. The procedure, abridged:
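Luciferase signal, read 10 min after Amplite reagent, reports Rab9 promoter activation. Compounds in DMSO were applied for 24 h at 37C to Rab9-luciferase Huh7 cells, pre-incubated 2 h in reduced-serum medium with 10% FBS.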
A general note: qHTS replaces the single test concentration by a dilution series.
On to `NC(=O)C1(NC(=O)[C@@H]2CC3(CC(c4cccc(NC(=O)[C@@H]5CCC(=O)N5)c4)=NO3)CN2C(=O)c2ccccc2)CC1` (stereo partly drawn), for which the “activation” value is 6.9%.
Same read-out and setting: to `CN(C)C(=O)[C@H]1C[C@H]1[C@@H](O)[C@H](CO)NC(=O)[C@H](COCc1ccccc1)NC(=O)OC(C)(C)C` belongs -1.21%.
For `CC1CCc2sc(C(=O)NNC(=S)NC3CC3)cc2C1` (stereo not drawn), the Potency was 19900 nM (active).
For the molecule `CC1CCCN(S(=O)(=O)c2ccc(C(=O)Nc3nnc(-c4ccncc4)o3)cc2)C1` (stereo not drawn), the “activation” value is -34.8%.
On to `Cc1[nH]n(-c2cccc3ccccc23)c(=O)c1/C=N/c1sc2c(c1C#N)CCC2`, for which the “activation” value is 6.46%.
On the same count and under the same terms, in the case of `CCN(CC(=O)N(CC(C)C)c1c(N)n(CC(C)C)c(=O)[nH]c1=O)Cc1nc2ccccc2c(=O)[nH]1` it was 3.7%.
Take `O=C(NCCc1ccccc1)c1cc2ncc(Br)cn2n1`: the Potency was 25000 nM (active).
As for `Cc1ccc(C(=O)Nc2ccc(N3CCN(C)CC3)nc2)cc1`, the Potency is 25000 nM (active).
For `COc1cccc(NC(=O)CN2C(=O)CSc3ccc(S(=O)(=O)N4CCC(C)CC4)cc32)c1`, the “activation” value was -20.2%.
In the case of `COC(=O)c1sccc1NC(=S)OC`, the “activation” value is -1.18%.
On to `CCOC(=O)CSc1nc2cc3c(cc2cc1C#N)OCO3`, for which the Potency is 888 nM (active).
On to `NC(=O)C(=O)NN=C1C2CC3CC(C2)CC1C3`, for which the “activation” value was 0%.
With `CC(Sc1nnc(C(F)(F)F)n1C)C(=O)Nc1ccc(S(N)(=O)=O)cc1` (stereo not drawn), the “activation” value was 0.495%.
On the same count and under the same terms, to `CCC(=O)N1c2ccccc2NC2=C(C(=O)CCC2)C1c1ccc(N(C)C)cc1` (stereo not drawn) belongs -5.08%.
Still for that read-out and setting: in the case of `Cc1cccc(N2CCN(C(=S)c3ccccc3)CC2)c1` it was 18.2%.
As for `CCC(=O)Nc1cc(-c2cc3ccccc3oc2=O)ccc1OC`, the Potency is 791 nM (active).
For `CCCN(CCC)CCCNC(=O)c1cc2cc3ccc(Cl)cc3nc2o1`, the “activation” value is -13%.
Consider `COCCNC(=O)Cn1nc(-c2ccccc2)c2ccccc2c1=O`, for which the “activation” value was 0.448%.
With `COc1ccc(/C=C\c2onc(C)c2S(=O)(=O)N2CCC(C(=O)NCCC(C)C)CC2)cc1`, the “activation” value is -9.91%.
Still for that read-out and setting: in the case of `Cc1ccc(C(=O)Nc2nnc(S(=O)(=O)N3CCOCC3)s2)cc1` it was 9.51%; in that of `CCCOC(=O)Cn1cnc2scc(-c3ccc(OC)cc3)c2c1=O`, -8.76%.
As to `Cc1csc(NC(=O)CSc2nnc(-c3ccncc3)o2)n1`, the Potency was 25000 nM (active).
For `O=C(c1cccc(Oc2ccc([N+](=O)[O-])cc2)c1)N1CCOCC1`, the “activation” value was -14.3%.
On to `Cc1ccc2c(c1)sc1nc(=O)n(-c3ccccc3)c(=O)n12`, for which the Potency is 499 nM (active).
As to `COCCNC(=O)C1CCC(CNS(=O)(=O)c2ccc(F)cc2)CC1` (stereo not drawn), the “activation” value is -4.18%.
Still for that read-out and setting: to `COc1ccc(-n2c(N)c(C(=O)NCc3ccco3)sc2=S)cc1` belongs 2.44%.
Turning to `Cc1ccc(C#N)c(SCC(=O)Nc2nccs2)n1`, the Potency is 791 nM (active).
With `Cc1ccc(C2C3=C(CC(C)(C)CC3=O)N(CCN3CCOCC3)C3=C2C(=O)CC(C)(C)C3)cc1`, the “activation” value was -2.96%.
In the case of `O=C(CSc1nnc(-c2ccc([N+](=O)[O-])cc2)o1)Nc1ccccn1`, the Potency is 560 nM (active).
Same read-out and setting: to `CCOC(=O)CSc1nc2cc(C)ccc2cc1C#N` belongs 996 nM (active).
As for `NCCOc1ccccc1-c1ccccc1`, the “activation” value is -3.52%.
Take `CCCc1cc(C(=O)Nc2ccccc2SC)no1`: the Potency is 25000 nM (active).
For the molecule `Cc1ccc(C)c(Nc2cc(C)nc3ncnn23)c1`, the “activation” value was -2.73%.
